Rows were chosen to be rich in hits. Some 19% of all compounds tested hit in one or more screens of this group.
HT1080NT lethal: kills 2HG-producing HT-1080-NT fibrosarcoma cells; HT-1080-NT fibrosarcoma viability, CellTiter-Glo ATP luminescence, 48 h; AID 686970; hit rate 1.6% among 360,000; Potency, µM (highest dose often 46.1 µM), most hits filed as cytotoxic;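 note: NT is the 2HG producing partner of a matched IDH1 knockdown line; nearly all actives have a fitted effect of over 55% in size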
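A 48-hour cytotoxicity screen used HT-1080-NT cells plated 2 hours before compound delivery. ATP-based CellTiter-Glo luminescence measured viability, normalized to DMSO and no-cell controls.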
HT1080 IDH1KD tx: toxicity to HT-1080 IDH1 knockdown cells (counter line); HT-1080 IDH1 knockdown viability, ATP luminescence, 48 h; Potency, µM (doses to about 46.1 µM), usual class: cytotoxic; hit rate 2% among 360,000; AID 686971
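Assay cells: HT-1080 with IDH1 knockdown, 750 per well, RPMI/5% FBS. Exposure: 48 h at 37 °C following 2 h pre-incubation. Read: CellTiter-Glo luminescence; fitted concentration-response, curve class assigned.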
DT40 TDP1 no CPT: qHTS for Inhibitors of human tyrosyl-DNA phosphodiesterase 1 (TDP1): qHTS in cells in absence of CPT; DT40 Tdp1-/- hTDP1 cells, no CPT, ATP luminescence, 48 h; Potency, µM (titrated, usually from 46.2 µM), most hits filed as inhibitors; hit rate 15% among 420,000; AID 686978, 2013; note: nearly all actives have a fitted effect of over 55% in size
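Growth of hTDP1-complemented DT40 Tdp1-knockout cells is measured by ATP luminescence after at least 48 hr compound exposure at 37 °C, with DMSO substituting for the 20 nM CPT used in the parallel screen.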
DT40 TDP1 CPT: DT40-hTDP1 cell growth loss with CPT; chicken DT40 Tdp1-/-;hTDP1 cells + 20 nM CPT, ATP luminescence, 48 h; Potency, µM (doses to about 46.2 µM), usual class: inhibitors; hit rate 12% among 420,000; AID 686979; note: nearly all actives have a fitted effect of over 55% in size
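Cell growth measured by CellTiter-Glo luminescence after a minimum 48 h, 37 C compound exposure with 20 nM CPT in Tdp1-knockout DT40 cells stably expressing hTDP1, seeded 400/well; qHTS titration format.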
IL-1B inflam inh: inflammasome signaling inhibition, IL-1 beta readout; THP-1 LPS/ATP IL-1B secretion, AlphaLISA, 16 h; active compounds read low; activity change, % at 57.5 µM; hit rate 4.7% among 360,000; in the data active = activity change below about -50%; inconclusive = mostly about -30% to -49%
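THP-1 cells pretreated 1 hr with compounds (up to 57.5 uM final), then stimulated with LPS (250 ng/mL final) plus ATP (1.25 mM final); secreted IL-1B measured by AlphaLISA after 16 hr, decreased signal indicating inhibition.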
Hits are given with their value; i = inactive; ? = inconclusive; nt = not tested or not shown; [ ] = dose if it differs, or a comment. Unless noted, calls come from the whole dose curve; as a rule, active = well fitted curve in the direction sought with a large enough effect; inconclusive = small, poorly fitted or top-dose-only effect, or another doubt; inactive = no such curve, though single readings can be large; an effect the other way counts as inactive or inconclusive.

SMILES	HT1080NT lethal	HT1080 IDH1KD tx	DT40 TDP1 no CPT	DT40 TDP1 CPT	IL-1B inflam inh
Cc1ccc(-c2nc(=S)c3c(n2Cc2cccnc2)CC(C)(C)OC3)cc1	i	i	i	i	i
Cc1cc(C)c(C)c(S(=O)(=O)N2CCN(C(=O)c3cc(=O)[nH]c4ccccc34)CC2)c1C	?	?	13µM	?	i
CCOc1ccc(C(=O)Nc2ccc(CN3CCOCC3)cc2)cc1Br	?	i	?	?	?
CCCN(CC(=O)Nc1ccccc1OC)C(=O)C1CCCC1	i	i	21µM	?	i
CCC(CC)N=C1NS(=O)(=O)c2cc([N+](=O)[O-])ccc21	i	i	21µM	?	i
COCCN(C)C(=O)c1cnn(-c2ncc3c(n2)-c2ccccc2CCC3)c1C1CC1	nt	nt	i	i	nt
COC(=O)c1ccc(Cn2c(C)c(C(=O)NCc3ccc([N+](=O)[O-])cc3)sc2=O)o1	i	i	?	?	i
Cc1ccc(Nc2nc(N)nc(CCl)n2)c(C)c1	5.8µM	?	10µM	6.5µM	-89
Nc1nc(SCC(=O)Nc2cccc(S(=O)(=O)N3CCCCCC3)c2)n[nH]1	i	i	i	i	i
Cc1ccc(-n2nnnc2C(Cl)(Cl)c2nnnn2-c2ccc(C)cc2)cc1	?	5.6µM	2.6µM	2.9µM	-78
Cc1cccc(C(=O)Nc2ccc(N3CCN(S(C)(=O)=O)CC3)cc2)c1	i	i	i	i	i
Cc1ccc(N(CC(C)C)S(=O)(=O)c2nnc(NC(=O)c3cccs3)s2)cc1	nt	nt	23µM	?	nt
Cc1ccccc1-c1nc(S(=O)(=O)c2ccccc2)c(NCCCN2CCOCC2)o1	i	i	?	?	i
Cc1ccc(Oc2nnc(-c3cccs3)c3ccccc23)cc1	i	i	18µM	?	i
CCc1nc2ccc(C(=O)NCCCn3ccnc3)cn2c1N(C)Cc1ccc(Cl)cc1	i	i	i	i	i
COc1ccc(-c2nc3ccc(NC(C)=O)cc3c(=O)n2Cc2cccc(Cl)c2)cc1COc1ccc(NC(C)=O)cc1	i	i	13µM	11µM	nt
CCOCCCNC(=O)c1cc(Sc2ccc(C)cc2)nc2ccccc12	i	i	?	i	?
Cc1nn(C)cc1C(=O)Nc1cc(Oc2ccc(Cl)cc2)cc([N+](=O)[O-])c1	i	i	?	?	i
O=c1c2ccccc2nc(-c2ccoc2)n1CCc1ccccc1	i	i[9.24 µM]	6.5µM	7.3µM	i
O=C(Nc1cccc(S(=O)(=O)NC2=NCCCCC2)c1)c1cc(-c2ccco2)nc2ccccc12	?	i	9.2µM	?	i
Cc1cccc(N2C(=O)CC(Sc3ccccc3C(=O)O)C2=O)c1 (configuration not stated)	i	i	?	?	i
NCCCCCC(=O)Nc1ccncc1	?	i	i	i	i
CCCOc1ccc(-c2csc3nc[nH]c(=O)c23)cc1	i	i	?	?	i
COc1cccc(C(C)NC(=S)NCc2ccc(Cl)cc2)c1 (configuration not stated)	i	i	i	i	i
Cc1ccc(S(=O)(=O)N2C[C@@H]3[C@H]4CC[C@H](C4)[C@@H]3[C@@H](C)[C@@H]2c2cn(Cc3ccccc3)c3ncccc23)cc1	i	i	21µM	23µM	i
SMILES	HT1080NT lethal	HT1080 IDH1KD tx	DT40 TDP1 no CPT	DT40 TDP1 CPT	IL-1B inflam inh
O=[N+]([O-])c1ccc(Cl)c(/C=N/NC(=S)Nc2ccccc2)c1	?	4.47µM	10µM	11.2µM	i
CC(C)Sc1cc(Cl)nc(NC(=O)Nc2ccccc2)n1	i	i	i	?	?
CC(=O)Nc1ccc(NC(=O)c2ccc(S(=O)(=O)N(C)c3ccccc3)cc2)cc1	i	i	?	?	i
CC(=O)N1Cc2cc(C(=O)NCC(F)(F)F)nc(-c3cccc(-c4cccnc4)c3)c2[C@@H]1CCO	?	6.51µM	5.8µM	6.51µM	i
Cc1cc(C)cc(NC(=O)CSc2oc(-c3cccs3)nc2S(=O)(=O)c2ccccc2)c1	nt	nt	5.8µM	20.6µM	nt
Cc1nc2c(cnn2-c2ccccc2Cl)c(=O)n1-c1ccc(N2CCC(C)CC2)cc1	i	i	?	16.4µM	?
Cc1ccc(CCNC(=O)c2cc3ccccn3n2)cc1	nt	nt	i	i	nt
NCC1CCC(C(=O)Oc2ccc(CCC(=O)O)cc2)CC1 (configuration not stated)	?	i	i	i	i
Cc1ccccc1-n1c(SCC(=O)O)nc2sc3c(c2c1=O)CCCC3	i	i	i	i	i
O=C(c1cc(-c2ccc(Br)cc2)nc2ccccc12)N1CCN(c2ccccc2O)CC1	?	?	?	?	-61.7
O=C(NCCc1ccc(F)cc1)Nc1ccc([N+](=O)[O-])cc1	?	?	16µM	29µM	-100

Source: PubChem (National Center for Advancing Translational Sciences (NCATS))
